Activity calls are given as the source filed them. Rule for the calls: active = hit-call score of the fitted dose curve at least 0.9, where 1 is the maximum; inactive = score below 0.9.
Assay: ATG_AP_2_CIS: Attagene CIS-FACTORIAL HepG2 Assay for human Activator Protein 2 (AP-2) (AID 2282932)
Conditions: HepG2 AP-2 cis-reporter, Attagene transcription factor profiling; actives raise or lower the signal
Experimental: ATG_CIS is a cell-based, multiplexed-readout assay that uses HepG2, a human liver cell line, with measurements taken at 24 hours after chemical dosing in a 24-well plate.ATG_AP_2_CIS is one of 52 assay component(s) measured or calculated from the ATG_CIS assay. It is designed to make measurements of mRNA induction, a form of inducible reporter, as detected with fluorescence intensity signals by Reverse transcription polymerase chain reaction (RT-PCR) and Capillary electrophoresis technology.Data from the assay component ATG_AP_2_CIS was analyzed into 1 assay endpoint. This assay endpoint, ATG_AP_2_CIS, was analyzed with bidirectional fitting relative to DMSO as the negative control and baseline of activity. Using a type of inducible reporter, measures of mRNA for gain or loss-of-signal activity can be used to understand the reporter gene at the transcription factor-level as they relate to the gene TFAP2A and TFAP2B and TFAP2D. Furthermore, this assay endpoint can be referred to as a primary readout, because this assay has produced multiple assay endpoints where this one serves a reporter gene function. To generalize the intended target to other relatable targets, this assay endpoint is annotated to the dna binding intended target family, where the subfamily is basic helix-turn-helix leucine zipper.
Human liver HepG2 cells are transiently transfected with multiple reporter transcription units (MRTUs) in 6-well plates using FuGene 6 reagent (Roche; 3 ml FuGene/1 mg DNA). The MRTU constructs are regulated by a cis-regulating element (promoter). […] A major difference between the CIS and TRANS system is that in CIS activities of endogenous TFs are measured, whereas the TRANS assay evaluates changes in activities of exogenous, chimeric NR-Gal4 proteins. […] At the end of 24 hour incubation, total RNA was isolated using TriZol reagent (Invitrogen). The isolated RNA is then reverse-transcribed using oligo(dT) primer and Mo-MLV reverse transcriptase (Invitrogen) with DNAse I (Ambion) treatment for 30 min. The one-tenth of the produced cDNA was amplified by PCR using Taq DNA polymerase (Invitrogen) and two reporter sequence-specific primers. The PCR products were fluorescently labeled by primer extension with 6-arboxyfluorescein (6-FAM) 5'-labeled reporter sequence-specific primer (2 min at 95 C, 20 s at 68 C and 10 min at 72 C) and these products were digested with 5U of HpaI (New England Biolabs) for 2h at 37 C. The fragments were purified using Qiaquick PCR columns (Qiagen), analyzed on an ABI 3130xL genetic analyzer (Applied Biosystems) with peak positions identified by using a set of X-rhodamine (ROX)-labeled MapMarker1000 molecular weight standards (BioVentures). The raw capillary electrophoresis data was processed using Attagraph software (Attagene).

Structure (SMILES) | outcome | AC50
CCOc1nc(F)cc2nc(S(=O)(=O)Nc3c(Cl)cccc3C(=O)OC)nn12 | inactive | 
COC(=O)/C=C\C(=O)O | inactive | 
COc1cc(C)ccc1C(C)C | inactive | 
CN(C)c1ccc(C(=N)c2ccc(N(C)C)cc2)cc1 | inactive | 
CCC(CC)C(=O)O | inactive | 
c1ccc(-c2ccccn2)nc1 | inactive | 
CC(C)(c1cc(Br)c(OCCO)c(Br)c1)c1cc(Br)c(OCCO)c(Br)c1 |  | 10.5 µM (active)
Cc1ccc([N+](=O)[O-])cc1S(=O)(=O)O |  | 163 µM (active)
c1ccc(CNCc2ccccc2)cc1 | inactive | 
CC=CC(=O)N(CC)c1ccccc1C | inactive | 
O=C1OC(=O)c2cc(Oc3ccc4c(c3)C(=O)OC4=O)ccc21 | inactive | 
C=CC(=O)NC(C)(C)CS(=O)(=O)O | inactive | 
CC(=O)OC1C2(C)CCC(C2)C1(C)C (stereo not given) | inactive | 
C=COCCCC | inactive | 
O=C(C=Cc1ccccc1)OCc1ccccc1 | inactive | 
O=C(O)CCCC[C@@H]1SC[C@@H]2NC(=O)N[C@@H]21 | inactive | 
O=c1cc[nH]c(=S)[nH]1 | inactive | 
COCc1c(C(C)C)nc(C(C)C)c(/C=C/[C@@H](O)C[C@@H](O)CC(=O)O)c1-c1ccc(F)cc1 | inactive | 
O=C(C(Cl)Cl)N1CCOC12CCCCC2 | inactive | 
Cn1c(=O)[nH]c2ncn(C)c2c1=O | inactive | 

Structure (SMILES) | outcome | AC50
FC(F)=C(F)OC(F)(F)C(F)(F)C(F)(F)F | inactive | 
NC(=O)C1CO1 (stereo not given) | inactive | 
CCCCCCCC/C=C\CCCCCCCC(=O)O | inactive | 
CCCCCCCCCCCCCCCC[n+]1ccccc1 |  | 21 µM (active)
CC1=CC[C@H](C(C)C)C=C1 | inactive | 
CC(=O)Nc1ccc2c(c1)Cc1cc(NC(C)=O)ccc1-2 | inactive | 
CC(=O)OC(C)C | inactive | 
CC(C)CCCCCOC(=O)CCS | inactive | 
Nc1ncn([C@@H]2O[C@H](CO)[C@@H](O)[C@H]2O)c(=O)n1 | inactive | 
CCOC(=O)CC(C(C)=O)C(C)=O | inactive | 
C=C(C)[C@@H]1CCC2=CCC[C@@H](C)[C@]2(C)C1 | inactive | 
C#CC1(O)CC[C@H]2[C@@H]3CCC4=CCCC[C@@H]4[C@H]3CC[C@@]21C (stereo not given in full) | inactive | 
Cc1oncc1C(=O)Nc1ccc(C(F)(F)F)cc1 | inactive | 
CCCOC(=O)CCCCC(=O)OCCC | inactive | 
C[Si](C)(CCCN)O[Si](C)(C)CCCN | inactive | 
CC(C)c1ccc(C=O)cc1 | inactive | 
Cc1cc(C)c(C)cc1C | inactive | 
CC(C)(Oc1ccc(C2CC2(Cl)Cl)cc1)C(=O)O (stereo not given) | inactive | 
CC1(C)[C@H]2CC[C@]1(C)C(=O)C2 | inactive | 
COc1ccc(-c2coc3cc(O)ccc3c2=O)cc1 | inactive | 
